Here are results for 40 molecules from PubChem BioAssay (Tox21).

Records with an inconclusive call do not appear. The source made the active and inactive calls. Calls come from the whole dose curve; as a rule, active = well fitted cell-killing curve with a large enough effect in the repeat runs; inconclusive = weak or mixed curves, or effect the other way; inactive = no such curve, though single readings can be large or run the other way.
% is set by controls: 0 for no effect and ±100 for the full control effect; potency is the fitted concentration of half-maximal effect.

The nature of this assay: qHTS assay for identifying genotoxic compounds that show differential cytotoxicity against isogenic chicken DT40 cell lines with known DNA damage response pathways - wild type cell line (AID 743012). Note: nearly all actives have a fitted effect of over 60% in size. To be noted: DT40 wild type chicken cells viability, CellTiter-Glo, 40 h; series mostly up to 68.4 µM; activity change, negative = cytotoxicity: at the top concentration. From the text: U.S. Tox21 Program National Center for Advancing Translational Sciences [NCATS] NIH Chemical Genomics Center [NCGC] U.S. Environmental Protection Agency [EPA] National Institutes of Environmental Health Sciences [NIEHS] National Toxicology Program [NTP] U.S. Food and Drug Administration [FDA] Tox21 Assay Overview: DNA repair pathways play a critical role in cellular homeostasis by repairing DNA damage induced by endogenous processes and xenobiotics. Isogenic chicken DT40 cell lines deficient in different DNA repair pathways can be used to identify genotoxic compounds and aid in characterizing the nature of the DNA damage induced. Two DNA repair-deficient cell lines with disrupted genes, Rad54/Ku70 or Rev3, were used to screen the Tox21 10K compound library. Possible genotoxicity was based on the presence of a significant increase in cytotoxicity in one or more of the DNA repair-deficient cell lines compared to that observed in the parental DNA repair-proficient cell line. CellTiter Glo viability assay (Promega, Madison, WI) was used to measure cell viability in these cells after compound treatment. This assay includes the data from the wild type cell line.
Tox21 Assay Protocol Summary: 300 DT40 wild type cells in 5 uL/well were dispensed into white, solid-bottom 1536-well plates using a Multidrop Combi (ThermoFisher Scientific, Waltham, MA) dispenser. After the assay plates were incubated at 37 C/5% CO2 for approximately 0.5 hour, 23 nL of compounds dissolved in DMSO, positive controls or DMSO only was transferred into the assay plate by a pintool work station (Kalypsys, San Diego, CA). The assay plates were incubated at 37 C/5% CO2 for 40 hours. After 5 uL per well of CellTiter-Glo reagent was added into each well of the assay plates, the plates were incubated for 30 min at room temperature and the luminescence intensity of the plates was measured using a ViewLux (PerkinElmer, Shelton, CT) plate reader.
As to `O=C1CCCCC1CN1CCCCC1` (stereo not given), the Potency was 23.7 µM (active).
Still for that read-out and setting: as for `CC(C)(O)[C@@H]1[C@H]2OC(=O)[C@@H]1[C@]1(O)C[C@H]3O[C@]34C(=O)O[C@H]2[C@]14C`, the entry is “inactive”.
As for `O=C(CS(=O)C(c1ccccc1)c1ccccc1)NO` (stereo not given), the “activity change, negative = cytotoxicity” value was -1.27% (inactive).
The same measure, in the same setting: as for `C[C@@H]1[C@H](O)[C@@H](C)/C=C/C=C/CC/C=C/C=C/C=C/C=C/[C@H](O[C@H]2O[C@@H](C)[C@H](O)[C@@H](N)[C@H]2O)CC2O[C@](O)(C[C@@H](O)[C@H](O)CC[C@@H](O)C[C@@H](O)C[C@@H](O)CC(=O)O[C@H]1C)C[C@H](O)[C@H]2C(=O)O`, the figure is 8.22% (inactive); as for `O=c1ccc2cc(O[C@@H]3O[C@H](CO)[C@@H](O)[C@H](O)[C@H]3O)c(O)cc2o1`, -1.2% [at 31.4 µM] (inactive).
For `CC1COC(Cn2cncn2)(c2ccc(Oc3ccc(Cl)cc3)cc2Cl)O1` (stereo not given), the Potency was 1.37 µM (active).
With `CC1(C)S[C@@H]2[C@H](N)C(=O)N2[C@H]1C(=O)O`, the “activity change, negative = cytotoxicity” value is 5.68% [at 31.4 µM] (inactive).
The same measure, in the same setting: with `CN(C)CCCCCCN(C)C` (tested in a mixture with another compound) the figure was 15.3% (inactive).
As for `CCC1(c2ccccc2)C(=O)NC(=O)N(C)C1=O` (stereo not given), the “activity change, negative = cytotoxicity” value was 0.989% (inactive).
For the molecule `O=P1(N(CCCl)CCCl)NC(OO)CCO1` (stereo not given), the “activity change, negative = cytotoxicity” value was -0.533% (inactive).
Same read-out and setting: as for `C[C@]12CC[C@H]3[C@@H](CCC4=C(O)C(=O)CC[C@@H]43)[C@@H]1CC[C@@H]2OC(=O)CCC1CCCC1`, the figure is 0.575% (inactive).
On the same count and under the same terms, with `CCNC1(c2cccs2)CCCCC1=O` (stereo not given) the figure was 2.09% [at 31.4 µM] (inactive); with `c1ccccc1`, 10.3% (inactive); with `CNC(C)Cc1ccccc1` (stereo not given), 0.848% (inactive).
Turning to `CCOc1ccc2c3c1O[C@H]1[C@@H](O)C=C[C@H]4[C@@H](C2)N(C)CC[C@@]341`, the “activity change, negative = cytotoxicity” value is -0.842% (inactive).
Turning to `[H+].[H+].[Hg+2].[O-]B([O-])[O-].[c-]1ccccc1`, the Potency is 0.266 µM (active).
Take `Clc1ccc(C(Cn2ccnc2)OCc2csc3c(Cl)cccc23)c(Cl)c1` (stereo not given): the Potency was 12.7 µM (active).
Turning to `CCNC(C)Cc1cccc(C(F)(F)F)c1` (stereo not given), the “activity change, negative = cytotoxicity” value was -3.93% (inactive).
The same measure, in the same setting: with `CC[N+](C)(CC)CCOC(=O)C(O)(c1ccccc1)c1ccccc1` the figure was 15.8% (inactive); with `C/C=C(\CC)C(=O)NC(N)=O`, 0.0508% (inactive); with `CCCC(C)C1(CC)C(=O)NC(=O)NC1=O` (stereo not given), 0.91% (inactive).
On the same count and under the same terms, with `O=C1CCO1` the figure was 0.309% (inactive).
For the molecule `C[N+]1([O-])[C@@H]2CC(OC(=O)[C@H](CO)c3ccccc3)C[C@H]1[C@@H]1O[C@@H]12` (stereo not given in full), the Potency result was “inactive”.
As for `CCC1C(C)=NN=C(c2ccc(OC)c(OC)c2)c2cc(OC)c(OC)cc21` (stereo not given), the “activity change, negative = cytotoxicity” value was -2.47% (inactive).
Regarding `O=C1C[C@@H]2OCC=C3CN4CC[C@]56c7ccccc7N1[C@H]5[C@H]2[C@H]3C[C@H]46` (tested in a mixture with another compound), the Potency result is “inactive”.
As for `CCN(CC)CCO[C@H]1CC[C@@]2(C)C(=CC[C@@H]3[C@@H]2CC[C@]2(C)C(=O)CC[C@@H]32)C1`, the Potency is 1.33 µM (active).
With `CCCCCCCCCC(=O)O[C@H]1CC[C@H]2[C@@H]3CCC4=CC(=O)CC[C@]4(C)[C@H]3CC[C@]12C`, the “activity change, negative = cytotoxicity” value is 6.91% (inactive).
`COc1cc([C@@H]2c3cc4c(cc3[C@@H](O)[C@H]3COC(=O)[C@H]23)OCO4)cc(OC)c1O`: the Potency is 0.237 µM (active).
Take `NC(=O)CN1CC(O)CC1=O` (stereo not given): the “activity change, negative = cytotoxicity” value was 6.01% (inactive).
On the same count and under the same terms, as for `Oc1ccc2c3c1O[C@H]1[C@@H](O)C=C[C@H]4[C@H](C2)NCC[C@@]341`, the figure is 12% (inactive).
Still for that read-out and setting: with `C[N+]1([O-])[C@@H]2CC[C@H]1CC(OC(=O)C(CO)c1ccccc1)C2` (stereo not given in full) the figure was -5.24% (inactive).
As for `CO/C=C(/C(=O)OC)c1ccccc1Oc1cc(Oc2ccccc2C#N)ncn1`, the Potency was 0.0731 µM (active).
The same measure, in the same setting: as for `CC(=O)O[C@H]1CC[C@H]2[C@@H]3CCC4=CC(=O)CCC4=C3C=C[C@]12C`, the figure is 23.7 µM (active).
Take `OC[C@@H](O)[C@H]1O[C@@H]2O[C@@H](C(Cl)(Cl)Cl)O[C@@H]2[C@H]1O`: the “activity change, negative = cytotoxicity” value was 4.8% (inactive).
On to `CN[C@@H]1C[C@@H](c2ccc(Cl)c(Cl)c2)c2ccccc21`, for which the Potency was 5.96 µM (active).
On the same count and under the same terms, as for `ClC1=C(Cl)[C@]2(Cl)[C@@H]3[C@@H](Cl)[C@H]4O[C@H]4[C@@H]3C1(Cl)C2(Cl)Cl`, the figure is 61.1 µM (active).
In the case of `Clc1ccccc1-c1ccccc1Cl`, the “activity change, negative = cytotoxicity” value was 22.3% [at 95 µM] (inactive).
Same read-out and setting: as for `Cc1cc(C(C)(C)c2ccc(O)c(C)c2)ccc1O`, the figure is -8.09% (inactive); as for `COC(=O)[C@H]1[C@@H](OC(=O)c2ccccc2)C[C@@H]2CC[C@H]1N2C`, -17.8% (inactive).
The same measure, in the same setting: with `CC(=O)OO` the figure was 2.16% (inactive).
